# Measurements reported in PubChem BioAssay (EPA / NIEHS).
# Where “and” joins values, the source holds several entries; their conditions need not be identical. Equal values may be shown once. A structure can be active in one record and inactive in another. Calls of active or inactive are those of the source. Rule for the calls: active = hit-call score of the fitted dose curve at least 0.9, where 1 is the maximum; inactive = score below 0.9.
# Experiment: CCTE_Shafer_MEA_dev_burst_duration_mean: CCTE's Neural Network Formation Assay for Mean Burst Duration, Shafer Lab (AID 2284045);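 for AC50: curve fitted for loss meaning shorter burst duration than DMSO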
# Procedure: CCTE_Shafer_MEA_dev assay is conducted using Axion Biosystems 48 well microelectrode array (MEA) plates and Maestro recording system. Each well of the MEA plate contains a grid of 16 microelectrodes embedded in the culture surface. Electrically active cells, such as neurons, can be cultured over the electrodes, and electrical activity in these cells can be recorded extracellularly. The spontaneous firing of neurons is captured from each electrode on a microsecond timescale providing both temporally and spatially precise data. […] The CCTE_Shafer_MEA_dev assay uses primary cultures of rat cortical neurons. Recordings are made on days post-plating 5, 7, 9 and 12. As these cultures mature over time, neural networks develop functional activity and form cohesive networks in which electrical activity can be highly coordinated. CCTE_Shafer_MEA_dev_burst_duration_mean is 1 of 19 assay components of the CCTE_Shafer_MEA_dev assay. It measures the average time interval from the first spike (action potential firing) to the last spike in a singe-electrode burst (temporally-clustered group of spikes) during a recording in a microelectrode array (MEA) using Axion Biosystems Maestro 768 channel amplifier with the AxIS adaptive spike detector. The mean burst duration is averaged across the actively bursting electrodes to report a well-mean value. To collapse across multiple recordings made on days post-plating 5, 7, 9 and 12, the trapezoidal area-under-the-curve of the component is calculated.Data from the assay component CCTE_Shafer_MEA_dev_burst_duration_mean was analyzed into 1 assay endpoint. This assay endpoint, CCTE_Shafer_MEA_dev_burst_duration_mean, was analyzed in the negative analysis fitting direction relative to DMSO as the negative control and baseline of activity. Using a type of functional reporter, gain or loss-of-signal activity can be used to understand electrical activity.
# On the day prior to culture, each well was coated thoroughly with 150 uL of 0.05% polyethyleneimine (PEI, Sigma Cat P3143) in 50 mM HEPES (Sigma Cat H7523) at a pH of 8. The plate was incubated at 37C for one hour. PEI was rinsed out with 500 uL of sterile water three times. Plates were stored at 4C until the day of culture. This culture was plated at a seeding density of 1.5 x 10^5 cells/well on a 48-well MEA plate, prepared as described above. Cells were administered via a 25 uL media/laminin ([…]; Sigma Cat L2020-1MG) drop directly onto the microelectrode array, as adding the cells with the laminin results in better attachment than pre-coating with laminin. After 2 hours, an additional 475 uL of cortical media was added and the cells returned to the incubator. Exposure starts at day 0 of plating and is continued over twelve days of network development until the experiment is terminated. Cells are fed with fresh medium on DIV 5 and 9, following the recordings on those days. The entire volume of media in the well is exchanged and any vehicle or compound treatment is renewed. Complete details are found in OP-NHEERL/ISTD/SBB/TJS/2015-03-r0 (available on request, email shafer.tim@epa.gov). Measurement of the electrical activity is non-invasive, and recordings can be made from the same plate over multiple different days of the culture. In cortical neurons, this allows for the measurement of extracellular action potentials over the period during which networks form in the MEA plate.
Structure (SMILES),outcome,AC50
CCCCOC(=O)c1ccccc1C(=O)OCCCC,inactive,
COP(N)(=O)SC (stereo not drawn),inactive,
CN(C)C(=S)SSC(=S)N(C)C,,1.55 nM (active)
CCCCNC(=O)n1c(NC(=O)OC)nc2ccccc21,inactive,
Cc1c(F)c(F)c(COC(=O)C2C(/C=C(\Cl)C(F)(F)F)C2(C)C)c(F)c1F (stereo not drawn),inactive,
COP(=S)(OC)Oc1nc(Cl)c(Cl)cc1Cl,inactive,
COc1ccc(C(c2ccc(OC)cc2)C(Cl)(Cl)Cl)cc1,inactive,
CCOc1cc(Oc2ccc(C(F)(F)F)cc2Cl)ccc1[N+](=O)[O-],,6990 nM (active)
C=CC1(C)OC(=O)N(c2cc(Cl)cc(Cl)c2)C1=O (stereo not drawn),inactive,
CNC(=O)ON=CC(C)(C)SC,inactive,
CCCCC(CC)COC(=O)c1ccccc1C(=O)OCC(CC)CCCC (stereo not drawn),inactive,3180 nM (active)
COC(=O)N(OC)c1ccccc1COc1ccn(-c2ccc(Cl)cc2)n1,inactive,129 nM (active)
CC(C)(C)c1ccc(CSc2cnn(C(C)(C)C)c(=O)c2Cl)cc1,,1.67 nM (active)
C=CCC1=C(C)C(OC(=O)C2C(C=C(C)C)C2(C)C)CC1=O (stereo not drawn),inactive,
CCNc1nc(Cl)nc(NC(C)C)n1,inactive,
C=CCC1=C(C)[C@@H](OC(=O)[C@@H]2[C@@H](C=C(C)C)C2(C)C)CC1=O,inactive,
CO/C=C(/C(=O)OC)c1ccccc1Oc1cc(Oc2ccccc2C#N)ncn1,,1.55 µM (active) and 2.03 µM (active)
Cc1ccc(-c2c(Cl)nc(C#N)n2S(=O)(=O)N(C)C)cc1,inactive,
CCOC(=O)CC(SP(=S)(OC)OC)C(=O)OCC (stereo not drawn),inactive,
CCCCNC(=O)OCC#CI,,4.03 µM (active) and 1.28 µM (active)
N#Cc1nn(-c2c(Cl)cc(C(F)(F)F)cc2Cl)c(N)c1S(=O)C(F)(F)F (stereo not drawn),inactive,
